Assay results published in PubChem BioAssay (Tox21).
Unmarked numbers belong to inactive results. Inconclusive results are not listed. Entries that show only a call come without a potency. Activity calls are given as the source filed them. Unless noted, calls come from the whole dose curve.

Tests used:
[1] = Nuclear factor erythroid 2-related factor 2/antioxidant responsive element (Nrf2/ARE) small molecule agonists: qHTS cell viability counter screen in human keratinocytes (AID 1919968; active = well fitted curve in the direction sought with a large enough effect in the repeat runs; an effect the other way counts as inactive or inconclusive; note: nearly all actives have a fitted effect of over 55% in size; note: potency is the fitted concentration of half-maximal effect)
In short: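 CellTiter-Fluor fluorescence, read 1 h after reagent, gave viability in the same wells as the ARE-luciferase assay. KeratinoSens cells (1,500/well) had 23 h compound exposure at 37 C/5% CO2 following 5 h plating.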

[2] = molecular target: Gonadotropin-releasing hormone receptor (Homo sapiens) (UniProt P30968); assay: Human gonadotropin-releasing hormone receptor (GnRHR) small molecule agonists, calcium flux assay in GnRHR-HEK293 cells (AID 1920063); note: nearly all actives have a fitted effect of over 35% in size
In short: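 Agonist mode: compounds at 15 concentrations, in triplicate, went onto calcium dye-loaded GnRHR-HEK293 cells. Intracellular calcium was then followed as 480/540 nm fluorescence at 1 s intervals over 3 min.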

[3] = molecular target: KiSS-1 receptor (Homo sapiens) (UniProt Q969F8); assay: Human kisspeptin (KISS1R) small molecule agonists, calcium flux assay in KISS1R-HEK293 cells (AID 1920064; active = well fitted curve in the direction sought with a large enough effect in the repeat runs; an effect the other way counts as inactive or inconclusive)
In short: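 Agonist mode: intracellular calcium rise tracked at 1 s intervals over 3 min (480/540 nm) immediately after compound addition to dye-loaded KISS1R-HEK293 stable cells. Each compound tested at 15 concentrations in triplicate.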

[4] = p53 small molecule agonists, cell-based qHTS assay with human liver microsomes (AID 1963577);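 note: p53 response element beta-lactamase reporter cells with liver microsomes plus NADPH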
In short: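 In this qHTS, p53 response-element beta-lactamase cells receive test compound together with a microsome/NADPH activating system (0.5 mg/mL final each) and are incubated 16 h at 37 C before LiveBLAzer fluorescence detection.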

[5] = p53 small molecule agonists, cell-based qHTS assay with rat liver microsomes (AID 1963578)
In short: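 Agonist mode in p53RE-bla reporter cells, with compounds co-incubated 16 h at 37 C alongside 0.5 mg/mL rat liver microsomes and 0.5 mg/mL NADPH (final), followed by a 2 h LiveBLAzer detection step.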

[6] = p53 small molecule agonists, cell-based qHTS assay with human liver microsomes: qHTS cell viability counter screen (AID 1963579); note: nearly all actives have a fitted effect of over 45% in size
In short: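 Metabolically activated exposure: compounds, human liver microsomes and NADPH (0.5 mg/mL final apiece) were added to p53RE-bla cells seeded 5 h earlier, left 16 h at 37 C, and then assessed for viability by CellTiter-Glo luminescence.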

[7] = p53 small molecule agonists, cell-based qHTS assay with rat liver microsomes: qHTS cell viability counter screen (AID 1963580); note: nearly all actives have a fitted effect of over 45% in size
In short: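 Luminescent ATP readout (CellTiter-Glo, 30 min at room temperature) reports viability of p53RE-bla HCT-116 cells after 16 h at 37 C with test compounds under metabolic activation by rat liver microsomes and NADPH at 0.5 mg/mL final each.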

[8] = p53 small molecule agonists, cell-based qHTS assay: qHTS cell viability counter screen (AID 1963581); note: nearly all actives have a fitted effect of over 45% in size
In short: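 Counter screen read by CellTiter-Glo luminescence (ATP content, 30 min at room temperature), run in the same wells as the beta-lactamase reporter read. HCT-116 p53RE-bla cells saw compounds for 16 h at 37 C.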

[9] = p53 small molecule agonists, cell-based qHTS assay (AID 1963582; active = well fitted activation curve with a large enough effect in the signal ratio in the repeat runs, not every such curve was filed as active; the % refers to the signal ratio; note: potency is the fitted concentration of half-maximal effect)
In short: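 Read-out is beta-lactamase FRET fluorescence after 2 h at room temperature with LiveBLAzer B/G substrate. p53 response element-bla cells were treated 16 h at 37 C with compounds in DMSO, added 5 h after seeding.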

[10] = molecular target: 5-hydroxytryptamine receptor 2A (Homo sapiens) (UniProt P28223); assay: 5-hydroxytryptamine receptor 2A (HTR2A) small molecule antagonists, cell-based qHTS assay (AID 1963586); note: nearly all actives have a fitted effect of over 45% in size; note: potency is the fitted concentration of half-maximal effect
In short: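 CHO cells stably expressing human HTR2A were plated for 18 h at 37 C, then loaded with calcium dye for 1 h. Compounds were preincubated 5 min at room temperature before DOI (4 nM solution) was added. Kinetic fluorescence was read for 3 min.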

[11] = molecular target: Muscarinic acetylcholine receptor M1 (Homo sapiens) (UniProt P11229); assay: Cholinergic receptor muscarinic 1 (CHRM1) small molecule antagonists, cell-based qHTS assay (AID 1963588); note: nearly all actives have a fitted effect of over 40% in size
In short: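 Compounds were tested at 15 concentrations in three independent runs. Dye-loaded CHRM1-CHO cells were exposed 5 min at room temperature before stimulation by acetylcholine added at 50nM. Intracellular calcium was read kinetically on FDSS for 3 min.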

[12] = molecular target: Muscarinic acetylcholine receptor M1 (Homo sapiens) (UniProt P11229); assay: Cholinergic receptor muscarinic 1 (CHRM1) small molecule agonists, cell-based qHTS assay (AID 1963589); note: nearly all actives have a fitted effect of over 35% in size
In short: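 Agonist-mode calcium-flux screen: compounds at 15 concentrations, three independent runs, were pin-transferred onto dye-loaded human CHRM1-CHO cells. Fluorescence was then recorded kinetically every second over minutes.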

[13] = cAMP Responsive Elements (CRE) small molecule agonists, cell-based qHTS assay (AID 1963590)
In short: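 Agonist mode: compound added to CRE-bla HEK 293T cells (2,000/well, 18 h after plating) for 3 h at 37 C/5% CO2. Reporter activity detected via FRET beta-lactamase substrate, 2 h room-temperature loading.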

[14] = molecular target: Beta-2 adrenergic receptor (Homo sapiens) (UniProt P07550); assay: Adrenergic beta2 receptor (ADRB2) small molecule antagonists, cell-based qHTS assay (AID 1963592); note: series mostly up to about 92 µM; nearly all actives have a fitted effect of over 50% in size
In short: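 Assay format: CHO-ADRB2 cells, 18-20hr seeding at 37C/5% CO2, then compound plus 1nM isoproterenol agonist mix for 0.5hr RT. Homogeneous time-resolved fluorescence cAMP detection after 1hr, expressed as 665/615 nm ratio.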

[15] = molecular target: D(2) dopamine receptor (Homo sapiens) (UniProt P14416); assay: Dopamine D2 receptor (DRD2) small molecule agonists, cell-based qHTS assay (AID 1963594); note: nearly all actives have a fitted effect of over 35% in size
In short: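 HEK293 cells stably expressing DRD2 were cultured 24 h at 37 C, then given Ro20-1724 (0.1 mM final) and compounds for 10 min at room temperature. NKH477 (200nM) was then added for 30 min. cAMP was read by HTRF.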

[16] = molecular target: D(2) dopamine receptor (Homo sapiens) (UniProt P14416); assay: Dopamine D2 receptor (DRD2) small molecule antagonists, cell-based qHTS assay (AID 1963595; active = well fitted inhibition curve with a large enough effect in the signal ratio in the repeat runs, with a control signal flat; the % refers to the signal ratio)
In short: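 Cells were plated and grown for 24 h at 37 °C. Ro20-1724 (0.1 mM final) went in first, then compound for 10 min. NKH477 (200 nM) with quinpirole (12 nM) followed for 30 min at RT, then HTRF detection reagents for 1 h.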

[17] = cAMP Responsive Elements (CRE) small molecule antagonists, cell-based qHTS assay (AID 1963591; active = well fitted inhibition curve with a large enough effect in the signal ratio in the repeat runs, not every such curve was filed as active; the % refers to the signal ratio; note: potency is the fitted concentration of half-maximal effect)
In short: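 Antagonist mode: compounds are added alongside the adenylyl cyclase activator NKH477 (0.25 uM final) to CRE-bla HEK293T cells for 3 h. LiveBLAzer FRET substrate, 2 h at room temperature, reports bla expression.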

[18] = molecular target: Beta-2 adrenergic receptor (Homo sapiens) (UniProt P07550); assay: Adrenergic beta2 receptor (ADRB2) small molecule agonists, cell-based qHTS assay (AID 1963593);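 note: CHO cells stably overexpressing human ADRB2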
In short: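 CHO cells stably over-expressing ADRB2 were plated overnight at 37C, then dosed with compounds plus a stimulation mix containing 100uM IBMX and 25uM Ro-20-1724 for 0.5hr at room temperature. cAMP was measured by HTRF competition, 1hr.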

[19] = G protein-coupled receptor (GPCR) small molecule agonists, calcium flux assay: HEK293 wild type cell line counter screen (AID 1920065)
In short: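 Calcium flux counter screen: compound added in agonist mode at 15 concentrations in triplicate to dye-loaded parental HEK293 cells. Fluorescence (480/540) read kinetically for 3 min; ATP served as positive control.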

[20] = molecular target: 5-hydroxytryptamine receptor 2A (Homo sapiens) (UniProt P28223); assay: 5-hydroxytryptamine receptor 2A (HTR2A) small molecule agonists, cell-based qHTS assay (AID 1963587); note: nearly all actives have a fitted effect of over 30% in size; note: potency is the fitted concentration of half-maximal effect
In short: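 HTR2A-CHO cells, plated 18 h at 37 C/5% CO2, dye-loaded 1 h at 37 C; compounds in DMSO added by pin tool (agonist mode). Intracellular calcium flux read as kinetic fluorescence on FDSS over 2 min at 1 s intervals.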

Chain of Beta-2 adrenergic receptor (Homo sapiens) (P07550 whole entry, looked up): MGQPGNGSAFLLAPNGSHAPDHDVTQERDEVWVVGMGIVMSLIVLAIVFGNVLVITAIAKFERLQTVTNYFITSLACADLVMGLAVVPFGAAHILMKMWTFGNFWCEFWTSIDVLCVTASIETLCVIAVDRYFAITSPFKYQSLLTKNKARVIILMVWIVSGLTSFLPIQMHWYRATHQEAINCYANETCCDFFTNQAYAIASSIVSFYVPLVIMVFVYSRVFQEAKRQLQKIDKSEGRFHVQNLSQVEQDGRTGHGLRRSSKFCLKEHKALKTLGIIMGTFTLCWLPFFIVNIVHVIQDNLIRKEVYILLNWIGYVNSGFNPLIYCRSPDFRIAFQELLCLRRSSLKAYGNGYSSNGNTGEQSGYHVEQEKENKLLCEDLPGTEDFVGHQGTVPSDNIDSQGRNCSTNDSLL
Chain of Muscarinic acetylcholine receptor M1 (Homo sapiens) (P11229 whole entry, looked up): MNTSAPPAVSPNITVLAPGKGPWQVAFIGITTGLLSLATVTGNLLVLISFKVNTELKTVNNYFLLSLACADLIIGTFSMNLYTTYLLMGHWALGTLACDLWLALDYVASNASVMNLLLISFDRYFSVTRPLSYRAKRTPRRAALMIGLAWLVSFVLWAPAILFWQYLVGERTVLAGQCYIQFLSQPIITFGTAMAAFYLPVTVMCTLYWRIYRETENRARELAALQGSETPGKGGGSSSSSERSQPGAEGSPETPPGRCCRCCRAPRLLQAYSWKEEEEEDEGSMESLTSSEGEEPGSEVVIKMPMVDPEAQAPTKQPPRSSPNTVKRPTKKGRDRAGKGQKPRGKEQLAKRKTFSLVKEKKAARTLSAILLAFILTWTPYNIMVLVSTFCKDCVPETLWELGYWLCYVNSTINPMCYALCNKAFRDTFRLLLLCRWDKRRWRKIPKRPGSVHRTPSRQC
Chain of D(2) dopamine receptor (Homo sapiens) (P14416 whole entry, looked up): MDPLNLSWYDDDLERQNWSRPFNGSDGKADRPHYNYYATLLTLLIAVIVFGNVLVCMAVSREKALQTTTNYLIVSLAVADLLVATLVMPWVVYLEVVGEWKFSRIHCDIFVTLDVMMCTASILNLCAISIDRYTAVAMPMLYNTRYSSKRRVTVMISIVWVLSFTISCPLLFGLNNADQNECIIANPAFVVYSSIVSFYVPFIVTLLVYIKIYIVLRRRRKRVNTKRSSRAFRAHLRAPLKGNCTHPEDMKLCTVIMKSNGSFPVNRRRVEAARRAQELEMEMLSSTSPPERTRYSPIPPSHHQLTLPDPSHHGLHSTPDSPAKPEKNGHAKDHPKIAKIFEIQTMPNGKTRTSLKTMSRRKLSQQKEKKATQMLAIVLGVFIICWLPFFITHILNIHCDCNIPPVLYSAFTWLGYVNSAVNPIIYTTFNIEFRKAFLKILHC
Chain of KiSS-1 receptor (Homo sapiens) (Q969F8 whole entry, looked up): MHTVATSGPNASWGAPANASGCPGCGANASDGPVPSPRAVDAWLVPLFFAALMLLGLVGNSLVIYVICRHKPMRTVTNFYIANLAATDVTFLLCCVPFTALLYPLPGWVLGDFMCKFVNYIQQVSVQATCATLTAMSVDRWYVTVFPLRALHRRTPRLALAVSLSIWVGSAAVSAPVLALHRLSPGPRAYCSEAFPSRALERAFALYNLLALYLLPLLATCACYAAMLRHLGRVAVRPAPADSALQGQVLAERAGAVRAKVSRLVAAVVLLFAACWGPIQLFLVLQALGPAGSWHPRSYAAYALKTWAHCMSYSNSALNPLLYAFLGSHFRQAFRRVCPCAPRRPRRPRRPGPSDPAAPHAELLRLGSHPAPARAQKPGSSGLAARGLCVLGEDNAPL
Chain of 5-hydroxytryptamine receptor 2A (Homo sapiens) (P28223 whole entry, looked up): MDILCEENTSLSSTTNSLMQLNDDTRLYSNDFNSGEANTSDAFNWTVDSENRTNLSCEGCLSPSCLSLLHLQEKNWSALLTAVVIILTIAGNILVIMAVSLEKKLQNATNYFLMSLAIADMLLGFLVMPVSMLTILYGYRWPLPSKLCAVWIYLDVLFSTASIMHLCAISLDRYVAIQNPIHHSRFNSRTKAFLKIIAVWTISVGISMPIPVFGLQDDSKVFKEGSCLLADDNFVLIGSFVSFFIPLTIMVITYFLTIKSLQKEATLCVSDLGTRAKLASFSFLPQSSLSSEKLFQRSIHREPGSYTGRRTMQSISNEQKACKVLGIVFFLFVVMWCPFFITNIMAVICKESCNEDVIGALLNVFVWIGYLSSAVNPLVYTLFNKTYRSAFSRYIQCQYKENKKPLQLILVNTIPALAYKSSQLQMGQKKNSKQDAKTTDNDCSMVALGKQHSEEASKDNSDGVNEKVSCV
Chain of Gonadotropin-releasing hormone receptor (Homo sapiens) (P30968 whole entry, looked up): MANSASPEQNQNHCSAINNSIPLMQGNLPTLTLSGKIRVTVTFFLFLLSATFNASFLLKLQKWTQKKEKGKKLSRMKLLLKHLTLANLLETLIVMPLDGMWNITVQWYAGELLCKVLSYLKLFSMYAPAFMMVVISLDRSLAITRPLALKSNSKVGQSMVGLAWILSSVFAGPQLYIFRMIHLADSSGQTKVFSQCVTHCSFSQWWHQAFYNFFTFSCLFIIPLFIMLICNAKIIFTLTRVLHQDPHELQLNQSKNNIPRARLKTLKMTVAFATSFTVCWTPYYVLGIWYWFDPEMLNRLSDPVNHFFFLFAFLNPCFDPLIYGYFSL

SMILES	Potency [1]	Potency [2]	Potency [3]	Potency [4]	Potency [5]	Potency [6]	Potency [7]	Potency [8]	Potency [9]	Potency [10]	Potency [11]	Potency [12]	Potency [13]	Potency [14]	Potency [15]	Potency [16]	Potency [17]	Potency [18]	Potency [19]	Potency [20]
Cc1cccc(OCCOc2cccc(C)c2)c1	inactive	inactive	inactive	inactive	inactive	inactive	inactive	inactive	inactive	inactive	inactive	inactive	inactive	inactive	inactive	inactive	–	–	–	–
CSc1c(Cl)c(Cl)c(Cl)c(Cl)c1Cl	inactive	inactive	inactive	–	inactive	inactive	inactive	–	–	inactive	inactive	inactive	inactive	inactive	inactive	inactive	inactive	inactive	–	–
CCCCCCCC/C=C\CCCCCCCC(=O)OCCOC(=O)CCCCCCC/C=C\CCCCCCCC	inactive	inactive	–	inactive	inactive	inactive	inactive	inactive	inactive	inactive	inactive	inactive	inactive	–	inactive	inactive	–	–	inactive	inactive
CC(=O)Nc1ccccc1O	inactive	inactive	–	inactive	inactive	inactive	inactive	inactive	inactive	inactive	inactive	inactive	inactive	inactive	inactive	inactive	inactive	inactive	inactive	inactive
CC(C)(C)C1=CC(=O)C=C(C(C)(C)C)C1=O	inactive	inactive	inactive	–	–	inactive	inactive	inactive	–	inactive	inactive	inactive	–	inactive	inactive	inactive	inactive	–	–	–
C=CCCCCCC	inactive	inactive	–	inactive	inactive	–	inactive	–	inactive	inactive	inactive	inactive	inactive	inactive	inactive	inactive	inactive	inactive	inactive	inactive
c1cc(C(c2ccc(OCC3CO3)cc2)c2ccc(OCC3CO3)cc2)ccc1OCC1CO1 (stereo unspecified)	27.3 µM (active)	inactive	inactive	inactive	inactive	inactive	–	inactive	–	inactive	inactive	inactive	–	–	inactive	inactive	–	–	–	inactive
Cc1ccc(C(C)(C)C)c(O)c1	inactive	inactive	inactive	inactive	inactive	inactive	inactive	inactive	inactive	inactive	–	inactive	–	inactive	inactive	inactive	–	–	–	–
CCN(Cc1cccc(S(=O)(=O)O)c1)c1ccc(C(=C2C=CC(=[N+](CC)Cc3cccc(S(=O)(=O)[O-])c3)C=C2)c2ccccc2)cc1	inactive	inactive	–	inactive	inactive	inactive	inactive	–	inactive	inactive	inactive	inactive	inactive	inactive	inactive	inactive	–	–	inactive	inactive
Nc1ccc(C(=O)Nc2ccccc2N)cc1	inactive	inactive	–	inactive	inactive	inactive	inactive	inactive	inactive	inactive	inactive	inactive	inactive	–	–	inactive	–	–	inactive	inactive
CCCCCCCCCCCCOC(C)=O	inactive	inactive	inactive	–	–	inactive	inactive	inactive	–	2.11 µM (active)	inactive	inactive	inactive	inactive	inactive	inactive	inactive	–	–	inactive
O=C(c1ccccc1)c1cc(Cl)ccc1O	inactive	inactive	–	inactive	inactive	–	inactive	inactive	inactive	inactive	–	inactive	–	inactive	inactive	inactive	41.1 µM (active)	–	inactive	inactive
C=C(C)C(=O)OCCOCCOCCOCCOC(=O)C(=C)C	inactive	inactive	–	inactive	inactive	inactive	inactive	inactive	inactive	inactive	inactive	inactive	–	inactive	inactive	inactive	–	inactive	inactive	inactive
O=C(NOCC1CC1)c1ccc(F)c(F)c1Nc1ccc(I)cc1Cl	29.8 µM (active)	inactive	inactive	inactive	inactive	inactive	inactive	inactive	19.9 µM (active)	–	–	inactive	–	inactive	inactive	inactive	–	–	–	inactive
CCCC(=O)OCC	inactive	inactive	inactive	–	inactive	inactive	inactive	inactive	inactive	–	inactive	inactive	inactive	inactive	–	inactive	inactive	–	–	inactive
CCCCCCCC/C=C/CCCOC(C)=O	inactive	inactive	–	inactive	inactive	–	inactive	inactive	–	inactive	inactive	inactive	inactive	inactive	inactive	inactive	inactive	–	inactive	inactive
CC(=O)[C@H]1[C@H](C#N)C[C@H]2[C@@H]3CC=C4C[C@@H](O)CC[C@]4(C)[C@H]3CC[C@@]21C	inactive	inactive	inactive	inactive	inactive	–	inactive	inactive	inactive	–	–	–	inactive	inactive	inactive	inactive	–	–	–	–
On1ccccc1=S	0.27 µM (active)	inactive	inactive	inactive	inactive	inactive	–	–	–	inactive	inactive	–	inactive	inactive	inactive	inactive	–	–	–	21.7 µM (active)
